Tests used:
[1] = target: Calcium/calmodulin-dependent protein kinase type 1 (Homo sapiens) (UniProt Q14012); details: at 1 µM
[2] = target: Calcium/calmodulin-dependent protein kinase type 1 (Homo sapiens) (UniProt Q14012); details: at 10 µM
[3] = target: Calcium/calmodulin-dependent protein kinase type II subunit beta (Homo sapiens) (UniProt Q13554); details: at 1 µM
[4] = target: Calcium/calmodulin-dependent protein kinase type II subunit beta (Homo sapiens) (UniProt Q13554); details: at 10 µM
[5] = target: Calcium/calmodulin-dependent protein kinase type II subunit gamma (Homo sapiens) (UniProt Q13555); details: at 1 µM
[6] = target: Calcium/calmodulin-dependent protein kinase type II subunit gamma (Homo sapiens) (UniProt Q13555); details: at 10 µM
[7] = target: Calcium/calmodulin-dependent protein kinase type II subunit delta (Homo sapiens) (UniProt Q13557); details: at 1 µM
[8] = target: Calcium/calmodulin-dependent protein kinase type II subunit delta (Homo sapiens) (UniProt Q13557); details: at 10 µM
[9] = target: T1, Calcium/calmodulin-dependent protein kinase type IV (Homo sapiens) (UniProt Q16566); details: at 1 µM
T1 sequence (whole entry): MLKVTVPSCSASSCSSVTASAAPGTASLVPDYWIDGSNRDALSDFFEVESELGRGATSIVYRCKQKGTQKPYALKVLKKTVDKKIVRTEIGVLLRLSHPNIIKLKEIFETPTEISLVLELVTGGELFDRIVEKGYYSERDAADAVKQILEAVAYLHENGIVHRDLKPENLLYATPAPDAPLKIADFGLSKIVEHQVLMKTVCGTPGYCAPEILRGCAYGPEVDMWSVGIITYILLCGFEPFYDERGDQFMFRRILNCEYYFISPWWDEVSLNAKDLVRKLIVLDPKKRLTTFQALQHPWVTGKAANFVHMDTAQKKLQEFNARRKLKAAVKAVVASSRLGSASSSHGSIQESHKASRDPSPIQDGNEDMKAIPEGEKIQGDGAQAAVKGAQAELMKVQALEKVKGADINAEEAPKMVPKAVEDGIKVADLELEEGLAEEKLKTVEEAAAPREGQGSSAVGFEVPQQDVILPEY

[10] = target: T1, Calcium/calmodulin-dependent protein kinase type IV (Homo sapiens); details: at 10 µM

Chain of Calcium/calmodulin-dependent protein kinase type II subunit gamma (Homo sapiens) (Q13555 whole entry): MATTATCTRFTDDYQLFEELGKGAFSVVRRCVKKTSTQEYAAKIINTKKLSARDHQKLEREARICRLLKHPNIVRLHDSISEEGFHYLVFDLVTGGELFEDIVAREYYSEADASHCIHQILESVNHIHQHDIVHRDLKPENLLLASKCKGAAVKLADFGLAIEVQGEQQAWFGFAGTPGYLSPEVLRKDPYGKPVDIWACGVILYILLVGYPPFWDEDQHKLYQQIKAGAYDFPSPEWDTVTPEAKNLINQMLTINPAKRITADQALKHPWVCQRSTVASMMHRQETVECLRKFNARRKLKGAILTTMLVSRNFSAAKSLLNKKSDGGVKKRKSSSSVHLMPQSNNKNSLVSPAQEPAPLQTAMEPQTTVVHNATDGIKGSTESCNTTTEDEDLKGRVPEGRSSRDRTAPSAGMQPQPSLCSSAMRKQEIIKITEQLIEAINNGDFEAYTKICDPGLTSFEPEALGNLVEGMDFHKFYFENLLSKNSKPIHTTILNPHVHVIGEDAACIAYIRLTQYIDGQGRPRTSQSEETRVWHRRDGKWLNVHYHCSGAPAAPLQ
Chain of Calcium/calmodulin-dependent protein kinase type II subunit delta (Homo sapiens) (Q13557 whole entry): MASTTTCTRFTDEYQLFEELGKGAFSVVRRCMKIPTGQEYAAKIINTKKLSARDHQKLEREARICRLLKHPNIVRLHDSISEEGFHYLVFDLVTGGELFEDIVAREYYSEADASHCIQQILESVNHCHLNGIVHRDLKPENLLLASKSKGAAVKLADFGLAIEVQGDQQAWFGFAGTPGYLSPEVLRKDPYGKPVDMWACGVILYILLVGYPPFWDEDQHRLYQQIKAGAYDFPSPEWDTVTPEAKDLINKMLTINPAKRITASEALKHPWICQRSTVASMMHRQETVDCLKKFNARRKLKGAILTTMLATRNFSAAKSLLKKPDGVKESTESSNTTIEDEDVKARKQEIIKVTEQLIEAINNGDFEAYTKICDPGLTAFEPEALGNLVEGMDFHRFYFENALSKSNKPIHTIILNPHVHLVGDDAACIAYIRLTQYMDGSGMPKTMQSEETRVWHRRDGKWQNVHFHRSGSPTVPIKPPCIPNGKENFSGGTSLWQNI
Chain of Calcium/calmodulin-dependent protein kinase type 1 (Homo sapiens) (Q14012 whole entry, looked up): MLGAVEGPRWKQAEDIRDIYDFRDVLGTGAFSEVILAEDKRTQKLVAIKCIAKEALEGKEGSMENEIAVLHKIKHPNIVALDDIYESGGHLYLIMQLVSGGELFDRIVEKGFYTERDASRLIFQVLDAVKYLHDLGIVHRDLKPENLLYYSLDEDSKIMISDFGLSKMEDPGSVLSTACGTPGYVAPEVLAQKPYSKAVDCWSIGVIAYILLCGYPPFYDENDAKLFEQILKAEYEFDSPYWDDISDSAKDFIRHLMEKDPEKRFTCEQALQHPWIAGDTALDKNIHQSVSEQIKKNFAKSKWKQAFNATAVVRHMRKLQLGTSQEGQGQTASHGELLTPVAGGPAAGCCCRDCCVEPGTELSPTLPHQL
Chain of Calcium/calmodulin-dependent protein kinase type II subunit beta (Homo sapiens) (Q13554 whole entry): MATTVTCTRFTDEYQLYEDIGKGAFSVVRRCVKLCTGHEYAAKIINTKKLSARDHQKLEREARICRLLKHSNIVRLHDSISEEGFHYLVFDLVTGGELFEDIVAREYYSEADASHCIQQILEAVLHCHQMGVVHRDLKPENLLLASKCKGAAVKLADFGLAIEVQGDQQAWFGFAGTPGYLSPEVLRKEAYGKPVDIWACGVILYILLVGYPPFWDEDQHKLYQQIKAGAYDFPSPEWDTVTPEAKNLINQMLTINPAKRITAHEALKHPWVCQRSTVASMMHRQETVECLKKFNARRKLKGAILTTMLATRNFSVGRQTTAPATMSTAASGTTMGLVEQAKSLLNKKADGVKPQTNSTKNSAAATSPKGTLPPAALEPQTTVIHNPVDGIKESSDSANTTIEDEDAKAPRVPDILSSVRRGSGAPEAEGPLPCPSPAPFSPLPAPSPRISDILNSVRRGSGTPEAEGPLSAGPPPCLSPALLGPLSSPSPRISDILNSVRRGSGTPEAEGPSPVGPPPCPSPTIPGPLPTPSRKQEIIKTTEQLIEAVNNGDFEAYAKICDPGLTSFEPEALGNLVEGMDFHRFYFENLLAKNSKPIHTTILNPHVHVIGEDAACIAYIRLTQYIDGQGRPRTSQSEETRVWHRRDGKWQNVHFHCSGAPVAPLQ

## COc1ccc2c(c1)c(C1=C(c3c[nH]c4ccccc34)C(=O)NC1=O)cn2CCCN(C)C
[1]
  residual activity: 96%
[2]
  residual activity: 45%
[3]
  residual activity: 80%
[4]
  residual activity: 28%
[5]
  residual activity: 62%
[6]
  residual activity: 10%
[7]
  residual activity: 42%
[8]
  residual activity: 8%
[9]
  residual activity: 105%
[10]
  residual activity: 61%

## CCN(CC)CCNC(=O)c1c(C)[nH]c(/C=C2\C(=O)Nc3ccc(Cl)cc32)c1C
[1]
  residual activity: 51%
[2]
  residual activity: -2%
[3]
  residual activity: 8%
[4]
  residual activity: 1%
[5]
  residual activity: 3%
[6]
  residual activity: 0%
[7]
  residual activity: 3%
[8]
  residual activity: 1%

## c1ccc(-c2cnc(Nc3ccc(OCCN4CCCC4)cc3)s2)cc1
[1]
  residual activity: 101%
[2]
  residual activity: 41%
[3]
  residual activity: 48%
[4]
  residual activity: 7%
[5]
  residual activity: 19%
[6]
  residual activity: -1%
[7]
  residual activity: 22%
[8]
  residual activity: 4%

## COc1ccc(-c2cnc3c(-c4ccsc4)cnn3c2)cc1
[1]
  residual activity: 88%
[2]
  residual activity: 80%
[3]
  residual activity: 93%
[4]
  residual activity: 89%
[5]
  residual activity: 71%
[6]
  residual activity: 79%
[7]
  residual activity: 80%
[8]
  residual activity: 87%

## Nc1ncnc2[nH]nc(Nc3ccc(F)cc3)c12
[1]
  residual activity: 91%
[2]
  residual activity: 72%
[3]
  residual activity: 67%
[4]
  residual activity: 20%
[6]
  residual activity: 30%
[7]
  residual activity: 77%
[8]
  residual activity: 26%
[9]
  residual activity: 100%
[10]
  residual activity: 104%

## O=C1NC(=O)C(c2cn(CCCO)c3ncccc23)=C1c1cnccn1
[1]
  residual activity: 93%
[2]
  residual activity: 97%
[3]
  residual activity: 75%
[4]
  residual activity: 70%
[5]
  residual activity: 88%
[6]
  residual activity: 74%
[7]
  residual activity: 80%
[8]
  residual activity: 64%

## CCCCc1c(-c2ccc(OC)cc2)[nH]c2nccnc12
[1]
  residual activity: 109%
[2]
  residual activity: 86%
[3]
  residual activity: 82%
[4]
  residual activity: 84%
[5]
  residual activity: 64%
[6]
  residual activity: 26%
[7]
  residual activity: 73%
[8]
  residual activity: 42%
[9]
  residual activity: 112%

## CC(C)c1nn(-c2c(Cl)cccc2Cl)c2nc(Cc3ccc(OCCO)cc3)[nH]c(=O)c12
[1]
  residual activity: 90%
[2]
  residual activity: 91%
[3]
  residual activity: 91%
[4]
  residual activity: 59%
[5]
  residual activity: 95%
[6]
  residual activity: 60%
[7]
  residual activity: 94%
[8]
  residual activity: 67%
[10]
  residual activity: 82%

## O=C(NC(NC(=S)Nc1ccc(F)c([N+](=O)[O-])c1)C(Cl)(Cl)Cl)C(c1ccccc1)c1ccccc1 (stereo not drawn)
[1]
  residual activity: 99%
[2]
  residual activity: 91%
[3]
  residual activity: 91%
[4]
  residual activity: 72%
[5]
  residual activity: 99%
[6]
  residual activity: 89%
[7]
  residual activity: 99%
[8]
  residual activity: 82%

## O=C1Nc2ccc(Cl)cc2/C1=C/c1cc(Cl)c(O)c(Cl)c1
[1]
  residual activity: 96%
[2]
  residual activity: 63%
[3]
  residual activity: 69%
[4]
  residual activity: 23%
[5]
  residual activity: 62%
[6]
  residual activity: 10%
[7]
  residual activity: 69%
[8]
  residual activity: 10%

## O=c1cc(N2CCOCC2)oc2c1ccc1ccccc12
[1]
  residual activity: 104%
[2]
  residual activity: 72%
[3]
  residual activity: 103%
[4]
  residual activity: 72%
[5]
  residual activity: 104%
[6]
  residual activity: 81%
[7]
  residual activity: 99%
[8]
  residual activity: 75%
[10]
  residual activity: 103%

## Cn1c2ccccc2c2c3c(c4c5ccccc5n(CCC#N)c4c21)CNC3=O
[1]
  residual activity: 80%
[2]
  residual activity: 32%
[3]
  residual activity: 11%
[4]
  residual activity: 10%
[5]
  residual activity: 2%
[6]
  residual activity: -5%
[7]
  residual activity: 1%
[8]
  residual activity: 1%
[9]
  residual activity: 100%
[10]
  residual activity: 58%

## O=C(CCCc1ccc(-c2ccccc2F)cc1)Nc1ccc(O)cc1
[1]
  residual activity: 92%
[2]
  residual activity: 73%
[3]
  residual activity: 100%
[4]
  residual activity: 89%
[5]
  residual activity: 106%
[6]
  residual activity: 75%
[7]
  residual activity: 109%
[8]
  residual activity: 78%
[9]
  residual activity: 104%

## Nc1ncnc2c1c(-c1ccc(Oc3ccccc3)cc1)cn2C1CCCC1
[1]
  residual activity: 95%
[2]
  residual activity: 29%
[3]
  residual activity: 83%
[4]
  residual activity: 57%
[6]
  residual activity: 72%
[7]
  residual activity: 98%
[8]
  residual activity: 68%
[9]
  residual activity: 112%
[10]
  residual activity: 85%

## O=C1NC(=O)c2c1c1c3ccccc3[nH]c1n1cncc21
[1]
  residual activity: 61%
[2]
  residual activity: 36%
[3]
  residual activity: 22%
[4]
  residual activity: 14%
[5]
  residual activity: 15%
[6]
  residual activity: 7%
[7]
  residual activity: 12%
[8]
  residual activity: 6%
[9]
  residual activity: 61%
[10]
  residual activity: 62%

## O=C1NC(=O)C(c2cn(CCCn3ccnc3)c3ccccc23)=C1Nc1ccccc1
[1]
  residual activity: 106%
[2]
  residual activity: 53%
[3]
  residual activity: 77%
[4]
  residual activity: 45%
[7]
  residual activity: 77%
[8]
  residual activity: 23%
[9]
  residual activity: 106%
[10]
  residual activity: 74%

## CC(C)(C)c1nc2c3ccc(F)cc3c3c(=O)[nH]ccc3c2[nH]1
[1]
  residual activity: 60%
[2]
  residual activity: 9%
[4]
  residual activity: 33%
[5]
  residual activity: 21%
[6]
  residual activity: 3%
[7]
  residual activity: 24%
[8]
  residual activity: 11%
[9]
  residual activity: 1%
[10]
  residual activity: 0%

## O=C(c1ccccc1)c1ccc(N2CCOCC2)cc1O
[1]
  residual activity: 95%
[2]
  residual activity: 98%
[4]
  residual activity: 71%
[6]
  residual activity: 78%
[7]
  residual activity: 100%
[8]
  residual activity: 76%
[9]
  residual activity: 111%

## CC(C)(C)n1nc(Cc2cccc3ccccc23)c2c(N)ncnc21
[1]
  residual activity: 105%
[2]
  residual activity: 88%
[3]
  residual activity: 89%
[4]
  residual activity: 68%
[5]
  residual activity: 106%
[6]
  residual activity: 78%
[7]
  residual activity: 106%
[8]
  residual activity: 78%
[9]
  residual activity: 122%
[10]
  residual activity: 74%

## Nc1ncnc2c1cnn2-c1ccccc1
[1]
  residual activity: 99%
[2]
  residual activity: 69%
[4]
  residual activity: 35%
[5]
  residual activity: 91%
[6]
  residual activity: 51%
[7]
  residual activity: 98%
[8]
  residual activity: 63%
[9]
  residual activity: 125%
[10]
  residual activity: 92%

## O=C1Cc2c([nH]c3ccc(Br)cc23)-c2ccccc2N1
[1]
  residual activity: 94%
[2]
  residual activity: 74%
[3]
  residual activity: 81%
[4]
  residual activity: 57%
[7]
  residual activity: 58%
[8]
  residual activity: 16%

## Nc1n[nH]c2nc3ccccc3nc12
[1]
  residual activity: 87%
[2]
  residual activity: 68%
[3]
  residual activity: 75%
[4]
  residual activity: 16%
[5]
  residual activity: 86%
[6]
  residual activity: 28%
[7]
  residual activity: 86%
[8]
  residual activity: 36%
[9]
  residual activity: 121%
[10]
  residual activity: 87%

## O=c1cc(N2CCNCC2)oc2c(-c3ccccc3)cccc12
[1]
  residual activity: 105%
[2]
  residual activity: 80%
[3]
  residual activity: 91%
[4]
  residual activity: 84%
[5]
  residual activity: 104%
[6]
  residual activity: 88%
[7]
  residual activity: 101%
[8]
  residual activity: 77%
[10]
  residual activity: 87%

## COc1cc2nccc(Oc3ccc(NC(=O)Nc4cc(C)on4)c(Cl)c3)c2cc1OC
[1]
  residual activity: 105%
[2]
  residual activity: 41%
[3]
  residual activity: 97%
[4]
  residual activity: 69%
[5]
  residual activity: 108%
[6]
  residual activity: 70%
[7]
  residual activity: 102%
[9]
  residual activity: 123%
[10]
  residual activity: 54%

## CC(C)N(CCC(=O)c1ccc2ccccc2c1)Cc1ccccc1
[1]
  residual activity: 100%
[2]
  residual activity: 80%
[3]
  residual activity: 88%
[4]
  residual activity: 84%

## O=C(O)/C=C/c1cc(Br)c(Br)c(Br)c1Br
[1]
  residual activity: 102%
[2]
  residual activity: 74%
[3]
  residual activity: 78%
[4]
  residual activity: 39%
[5]
  residual activity: 98%
[6]
  residual activity: 31%
[7]
  residual activity: 83%
[8]
  residual activity: 26%
[9]
  residual activity: 94%
[10]
  residual activity: 80%

## COc1cc2ncnc(Nc3cccc(Cl)c3)c2cc1OC
[1]
  residual activity: 108%
[2]
  residual activity: 62%
[4]
  residual activity: 60%
[5]
  residual activity: 45%
[6]
  residual activity: 5%
[7]
  residual activity: 60%
[8]
  residual activity: 18%

## Cn1sc(=O)n(Cc2ccccc2)c1=O
[1]
  residual activity: 75%
[2]
  residual activity: 67%
[3]
  residual activity: 92%
[4]
  residual activity: 83%
[7]
  residual activity: 98%
[8]
  residual activity: 90%
[9]
  residual activity: 73%
[10]
  residual activity: 51%

## NCCNc1ncc(C(N)=O)c(Nc2cccc(C(F)(F)F)c2)n1
[1]
  residual activity: 20%
[2]
  residual activity: -5%
[3]
  residual activity: 73%
[4]
  residual activity: 23%
[5]
  residual activity: 55%
[6]
  residual activity: 3%
[7]
  residual activity: 51%
[8]
  residual activity: 9%
[9]
  residual activity: 114%
[10]
  residual activity: 72%

## NC(=O)Nc1sc(-c2ccc(F)cc2)cc1C(N)=O
[1]
  residual activity: 74%
[2]
  residual activity: 18%
[3]
  residual activity: 86%
[4]
  residual activity: 40%
[5]
  residual activity: 82%
[6]
  residual activity: 32%
[7]
  residual activity: 83%
[8]
  residual activity: 31%
[10]
  residual activity: 72%

## NC(=O)c1ccc(-c2nc(-c3ccc4c(c3)OCCO4)c(-c3ccccn3)[nH]2)cc1
[1]
  residual activity: 91%
